Some test systems named below: NCI-H23 lung; NCI-H226 lung; NCI-H322M lung; HOP-62 NSCLC; NCI-H460 lung; HOP-92 NSCLC; NCI-H522 lung; A549/ATCC NSCLC; 786-0 renal; COLO 205 colon; DU-145 prostate; K-562 leukemia; MALME-3M melanoma; MDA-MB-231 breast; RXF 393 renal; SF-268 CNS; SF-295 CNS; SF-539 CNS; UACC-257 melanoma; M14 melanoma.
Common to all, as to assay: NCI-60 one-dose screen, 48 h (100 = growth as untreated, 0 = no growth, -100 = all killed)
Settings in all cases: 10 µM unless noted

Each structure is given as a SMILES string. This is part of a sample that, as a whole, favours compounds with a hit. Of some 83,000 tested, about 20% had one in any assay.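 Assay: single dose, 48 h. Readout: percent growth (0 = no net growth; negative = cell death). Active: <10.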 Values without a mark were called inactive. Activity calls are given as the source filed them.

`COc1cc2c(cc1OCCCN1Cc3ccc(OCCCCC(=O)N4CCC(CCN5CCCC5)CC4)cc3C1)N=C(N)C21CCCC1`: the growth was 84.5% in the assay on NCI-H23 lung; 106% with NCI-H226 lung; 107% in the assay on NCI-H322M lung; 79.9% in the assay with HOP-62 NSCLC; 102% in the assay on NCI-H460 lung; 78.7% in the assay on HOP-92 NSCLC. Further, the growth in the assay on NCI-H522 lung is 50.7%; in the assay on A549/ATCC NSCLC it was 85%; with 786-0 renal, 85.4%; in the assay on COLO 205 colon, 42.4%; in the assay with DU-145 prostate, 95.2%; in the assay on K-562 leukemia it was 4.85% (active). Moreover, the growth in the assay with MALME-3M melanoma is 44%; in the assay with MDA-MB-231 breast, 87.1%; in the assay with RXF 393 renal, 90.2%; in the assay on SF-268 CNS, 85.8%; in the assay with SF-295 CNS, 101%; with SF-539 CNS, 54.7%. Moreover, the growth in the assay on UACC-257 melanoma was 85.1%; with M14 melanoma, 58.2%.

Turning to `CCCS(=O)(=O)Nc1ccc(F)c(C(=O)c2c[nH]c3ncc(-c4ccc(Cl)cc4)cc23)c1F`, the growth in the assay on NCI-H23 lung was 56%; with NCI-H226 lung, 57.2%; with NCI-H322M lung it was 27.8%; with HOP-62 NSCLC, 34.8%; with NCI-H460 lung, 17.3%; in the assay with HOP-92 NSCLC, 28%. The growth is 28.9% with NCI-H522 lung; 25.6% in the assay on A549/ATCC NSCLC; 19% with 786-0 renal; -4.91% (active) with COLO 205 colon; 49.3% with DU-145 prostate; 21.9% with K-562 leukemia. Also, the growth was 11.2% with MALME-3M melanoma; 34.4% in the assay with MDA-MB-231 breast; -11.6% (active) in the assay with RXF 393 renal; 41.4% in the assay on SF-268 CNS; 7.92% (active) in the assay with SF-295 CNS; 23.7% in the assay on SF-539 CNS. Further, the results for the growth in the assay on UACC-257 melanoma and in the assay with M14 melanoma were -6.6% (active) and 3.85% (active), respectively.

With `Cc1c(NC(=O)OC[C@@H]2COCCN2)cn2ncnc(Nc3ccc4c(cnn4Cc4cccc(F)c4)c3)c12`, the growth was -12.9% (active) in the assay on NCI-H23 lung; -1.69% (active) in the assay on NCI-H226 lung; -1.86% (active) in the assay with NCI-H322M lung; -25% (active) with HOP-62 NSCLC; 4.49% (active) with NCI-H460 lung; -12.7% (active) with HOP-92 NSCLC. For the same compound, the growth was -30.4% (active) in the assay on NCI-H522 lung; -9.38% (active) in the assay with A549/ATCC NSCLC; 0.0698% (active) with 786-0 renal; -45.4% (active) with COLO 205 colon; 10.1% in the assay on DU-145 prostate; 11.5% in the assay on K-562 leukemia. Moreover, the growth in the assay with MALME-3M melanoma was -27% (active); in the assay with MDA-MB-231 breast it was 1.06% (active); in the assay with RXF 393 renal, -62.4% (active); in the assay with SF-268 CNS, -2.37% (active); in the assay with SF-295 CNS, 14.6%; in the assay with SF-539 CNS, -52.4% (active). Besides, the growth is -31.3% (active) with UACC-257 melanoma and -29.3% (active) in the assay with M14 melanoma.

As to `O=C(CNc1nc2ccccc2s1)Nc1ccc(-c2nc3ccccc3s2)cc1`, the growth with NCI-H23 lung is 88.9%; with NCI-H226 lung it was 92.4%; in the assay with NCI-H322M lung it was 92.3%; in the assay on HOP-62 NSCLC it was 104%; in the assay with NCI-H460 lung, 99.8%; in the assay on HOP-92 NSCLC, 99.8%. For the same compound, the growth with NCI-H522 lung is 91.2%; in the assay with A549/ATCC NSCLC, 100%; in the assay with 786-0 renal it was 102%; in the assay on COLO 205 colon, 112%; in the assay with DU-145 prostate it was 106%; with K-562 leukemia, 95.1%. The growth in the assay on MALME-3M melanoma is 98.1%; in the assay with MDA-MB-231 breast, 99.2%; with RXF 393 renal, 112%; with SF-268 CNS, 92.1%; in the assay with SF-295 CNS it was 107%; with SF-539 CNS it was 107%. For the same compound, the values for the growth in the assay on UACC-257 melanoma and in the assay with M14 melanoma were 102% and 115%, respectively.

Consider `CN1CCN(c2ccc(OC(F)(F)F)c(Nc3ncc4c(n3)-c3c(c(C(N)=O)nn3CCO)CC4)c2)CC1`, for which the growth was 26% in the assay on NCI-H23 lung; 57.8% with NCI-H226 lung; 58.1% in the assay with NCI-H322M lung; 5.17% (active) in the assay with HOP-62 NSCLC; 5.8% (active) in the assay with NCI-H460 lung; 25.8% in the assay with HOP-92 NSCLC. For the same compound, the growth with NCI-H522 lung was -22% (active); in the assay on A549/ATCC NSCLC it was 9.12% (active); in the assay with 786-0 renal, 17%; with COLO 205 colon it was -15.4% (active); in the assay with DU-145 prostate, 10.2%; in the assay on K-562 leukemia, 8.71% (active). Also, the growth was 83.6% in the assay with MALME-3M melanoma; 32.1% in the assay on MDA-MB-231 breast; 32.9% in the assay on RXF 393 renal; 35.6% in the assay with SF-268 CNS; 33.4% in the assay on SF-295 CNS; 3.87% (active) with SF-539 CNS. Further, the growth in the assay with UACC-257 melanoma was 47.6%; in the assay with M14 melanoma, 10.2%.

Turning to `O=C(Nc1cccc([N+](=O)[O-])c1)c1ccc(Cl)c(Cl)c1`, the growth was 59.3% in the assay on NCI-H23 lung; 43.3% in the assay with NCI-H226 lung; 69.7% in the assay on NCI-H322M lung; 7.13% (active) in the assay with HOP-62 NSCLC; 77.6% in the assay with NCI-H460 lung; 51.6% in the assay on HOP-92 NSCLC. In addition, the growth with NCI-H522 lung is 60%; in the assay with A549/ATCC NSCLC it was 68.3%; in the assay with 786-0 renal it was 67.4%; in the assay on COLO 205 colon, 89.7%; with DU-145 prostate, 74.8%; with K-562 leukemia it was 79.9%. Moreover, the growth in the assay on MALME-3M melanoma is 30.2%; in the assay with MDA-MB-231 breast, 80.7%; in the assay with RXF 393 renal, 62.8%; with SF-268 CNS it was 54.4%; with SF-295 CNS, 58.7%; in the assay on SF-539 CNS it was 83%. Besides, the values for the growth with UACC-257 melanoma and in the assay with M14 melanoma were 92.5% and 93.1%, respectively.

For the compound `C/C(=N\NC(=O)Cn1c(-c2ccc(S(C)(=O)=O)cc2)nc2ccccc21)c1ccc(Cl)cc1`, the growth with NCI-H23 lung is 86.9%; in the assay with NCI-H226 lung it was 83.4%; in the assay on NCI-H322M lung, 94.8%; with HOP-62 NSCLC, 88.6%; with NCI-H460 lung, 97.3%; in the assay with HOP-92 NSCLC, 98.3%. Besides, the growth was 75.5% with NCI-H522 lung; 77.6% with A549/ATCC NSCLC; 102% in the assay on 786-0 renal; 93.4% with COLO 205 colon; 112% in the assay on DU-145 prostate; 80.7% in the assay with K-562 leukemia. Also, the growth in the assay on MALME-3M melanoma is 102%; in the assay on MDA-MB-231 breast, 90.2%; with RXF 393 renal it was 92.2%; with SF-268 CNS, 91.3%; in the assay on SF-295 CNS, 90%; in the assay on SF-539 CNS, 106%. Besides, the growth was 88.8% in the assay with UACC-257 melanoma and 94% in the assay on M14 melanoma.

These data come from PubChem BioAssay (NCI).
